Data as given in ChEMBL document CHEMBL3988442, “University of Dundee, Small-Polar-MMV Screening Library” (2021).
The whole screen tested about 69,000 compounds, of which about 420 (0.61%) showed an effect of 50% or more. The full list was thinned out, with strong results kept by preference.

What follows are molecules tested against T1, Histidine--tRNA ligase (Leishmania infantum) (UniProt A4I591) (assay: Leishmania infantum Histidine tRNA synthetase (LdHisRS)). Settings: 30 µM.
T1 sequence (whole entry): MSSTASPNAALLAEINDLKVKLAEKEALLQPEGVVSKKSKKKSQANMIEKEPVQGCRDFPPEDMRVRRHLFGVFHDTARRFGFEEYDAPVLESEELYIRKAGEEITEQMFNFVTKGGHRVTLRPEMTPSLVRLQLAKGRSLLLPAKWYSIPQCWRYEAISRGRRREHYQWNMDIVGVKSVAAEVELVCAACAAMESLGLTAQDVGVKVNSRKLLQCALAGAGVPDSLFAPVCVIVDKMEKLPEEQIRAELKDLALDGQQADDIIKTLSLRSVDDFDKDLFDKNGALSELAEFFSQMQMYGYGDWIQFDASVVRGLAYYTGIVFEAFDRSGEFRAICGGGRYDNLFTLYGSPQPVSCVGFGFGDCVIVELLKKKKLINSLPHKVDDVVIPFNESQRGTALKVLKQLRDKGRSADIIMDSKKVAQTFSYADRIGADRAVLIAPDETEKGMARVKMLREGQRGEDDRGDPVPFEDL
Assay type: functional
Parameters: scale not given: in the data most compounds retested in dose-response had high values

SMILES	Percent Effect [%]
Cc1ccccc1NC1CCN(C(=O)CCc2ccco2)CC1	12.5
CCC1=N[C@@]2(CC[C@@H]3CN(Cc4ccc(F)cc4)C[C@@H]32)C(=O)N1C	8.18
COc1nccnc1-c1cc(NC2CCCC2)nc2[nH]ccc12	6.38
CC(=O)N1C[C@@H]2CC[C@H](C1)N(Cc1ccc(Cn3cccn3)cc1)C2	14.2
CN1C[C@@H]2CC[C@H](CC1=O)N2C(=O)c1cc2ccccc2[nH]c1=O	19.5
COc1ccc(-c2noc(CN3CCc4cncnc4C3)n2)cc1	50.4
CN(C)CCO[C@H]1CN(C(=O)c2ccc3c(c2)OCO3)[C@@H]2COC[C@H]12	13.7
COc1ccc(CNCCC(=O)N2CCc3sccc3C2)cc1O	26.9
CC(CCc1ccccc1)NC(=O)CN1CCOCC1 (centres undefined)	1.49
O=C(Nc1cccn(Cc2ccc(F)cc2)c1=O)c1cnc[nH]1	27.4
O=C(Nc1cnccn1)[C@H]1COC[C@H]2CN(c3ncc(F)cn3)C[C@H]21	18.8
COc1ccc(CNCC2CCN(c3ccccc3OC)C2)cc1O (centres undefined)	16.1
NC(=O)c1cnc2n1CCN(C(=O)c1cccc(Cn3cccn3)c1)C2	12.6
Cc1nc(-c2ccoc2)n(CC(=O)N(C)CC(C)C)c1C	15.8
Cc1ccc(C(F)(F)F)cc1NCC(=O)Nc1c(C)nn(C)c1C	17.8
CCN1CC[C@@]2(C(=O)N3CCCC3)CCN(S(C)(=O)=O)CC[C@@H]12	21.4
Cc1ccc(N2CCCC(NCc3ccc(C)s3)C2)nn1 (centres undefined)	12.3
Cc1ccc(NC2CCN(C(=O)CCc3ccco3)CC2)nn1	27.7
CCN(C(=O)c1nc2c(s1)CCCN2Cc1ccccc1)C(C)C	74.4
CNc1cc2c(nn1)CCN(C(=O)c1cc(F)cc(F)c1)C2	21.3
Cn1ccnc1CN1C(=O)CO[C@H]2CN(CCCc3ccccc3)C[C@H]21	17.6
CN(C)CCN1CCO[C@@H]2CCN(C(=O)c3cccn3C)CC[C@H]21	52.8
COc1cccn(CC(=O)N2CCCC3(CCCO3)CC2)c1=O (centres undefined)	101

SMILES	Percent Effect [%]
Cn1cc(NC(=O)N2CCCC2c2ccccn2)ccc1=O (centres undefined)	108
NC(=O)c1cnc2n1CCN(C(=O)c1ccc(-c3cc[nH]n3)cc1)C2	14.9
Cc1nnc([C@@H]2CCO[C@@H]3CCN(C(=O)Cc4ccccn4)C[C@@H]32)o1	15.8
O=C(NCc1ccco1)[C@H]1C[C@@H]2CCN(c3cccc(F)c3)C[C@H]2O1	25
CS(=O)(=O)N1C[C@@H]2CC[C@H](C1)N(C(=O)CCc1n[nH]c3c1CCCC3)C2	14.5
COc1cccc(CNc2cc(C)nc(-c3ccncc3)n2)c1OC	52
CN(C)C(=O)c1nc2c(s1)CCCN2Cc1ccccc1	-245
CCC1=N[C@@]2(CC[C@@H]3CN(CC(C)C)C[C@@H]32)C(=O)N1	11.1
COCC(=O)N1C[C@H]2CNC[C@@]2(C(=O)NCc2cc(C)n[nH]2)C1	1.43
CCc1c(C(=O)N2CCN(C)[C@@H]3CS(=O)(=O)C[C@@H]32)[nH]c2ccccc12	11
COCc1nc2cc(NCc3sc(C)nc3C)ccc2o1	79.5
CC(C)n1ncc2c1NC(=O)CC2c1ccccc1Cl (centres undefined)	22.5
O=C1N(c2cccc(F)c2)Cc2nc(=O)n(Cc3ccc(Cl)cc3)n21	9.78
Cc1cc(C(=O)N2C[C@@H]3CCCO[C@@H]3[C@H](N(C)C(C)C)C2)c(C)[nH]1	11.5
COc1cccc(C(=O)NC(c2ccccn2)[C@H]2CC[C@H](CN)CC2)c1 (some centres undefined)	39.1
Cc1cc(N2CCC(O)CC2)nc(C)n1	13.7
CCCn1nc2c(cc1=O)CN(CC(=O)N(C)c1nccs1)CC2	24.6
CN1CCN(Cc2cnn(-c3ccccc3Cl)c2)[C@H]2CS(=O)(=O)C[C@H]21	5.71
Cc1ncc2c(n1)CN(Cc1nnc(Cc3ccccc3)o1)CC2	55.4
O=C(O)[C@]12CCCN(Cc3ccsc3)C[C@H]1CN(c1ncccn1)C2	10.5
CCSc1ccc(NC(=O)N2CCCC2c2ccncc2)cn1 (centres undefined)	1.65
Cc1nc(CN2CCO[C@H]3CN(C(=O)c4cccn4C)C[C@H]32)cs1	10.5
N#Cc1cccc(CN2CC[C@@H]3CN(c4ncccn4)CCO[C@@H]3C2)c1	-0.901

SMILES	Percent Effect [%]
CC(=O)c1c(C)nn(CC(=O)Nc2ccc(F)cc2)c1C	15.7
Cn1cc(NC(=O)c2cc[nH]n2)cc(Cl)c1=O	10.3
O=C1N(Cc2cccnc2)C[C@H]2CN(S(=O)(=O)c3ccccc3)CCN12	13.5
O=C(C1=NN(Cc2ccccc2)c2ccccc2S1(=O)=O)N1CCCC1	53.9
Cn1cnc2c1CCN(Cc1csc(-c3ccc(F)cc3)n1)C2	10.2
CN(C)C(=O)COCC1CN(Cc2ccco2)Cc2ncn(C)c21 (centres undefined)	20.8
Cc1cc(CNc2ccc(C(F)(F)F)cc2)no1	17
COC[C@]12COC[C@H]1CN(Cc1cc(OC)cc(OC)c1)C2	4.51
COCC(=O)N1CCC(C)(c2cc(O)[nH]n2)CC1	17.1
CCc1cccc(OCCCN(C)C(=O)CN2CCNC2=O)c1	8.85
CN1C(=O)CO[C@H]2CN(C(=O)c3ccc4c(c3)CCCC4)C[C@@H]21	0
Cc1ccccc1OCC1CCCN(c2cc(N)nc(N)n2)C1 (centres undefined)	72.3
O=C([C@H]1COC[C@H]2CN(CC3CC3)C[C@H]21)N1CCOCC1	10.3
COc1cc(N2CC[C@@H]3O[C@@H](c4ccncn4)C[C@H]3C2)ncn1	14.5
Cc1noc(C)c1CN1C[C@@H]2CC[C@H](C1)N(Cc1cc(F)cc(F)c1)C2	24.7
Cc1cccc(CN2C[C@@H]3CN(C(=O)c4ccnnc4)C[C@@H]3C2=O)c1	28.6
O=C(C1CCOC1)N1CCC(OCc2ccccc2)CC1 (centres undefined)	16.8
N#Cc1ccc(CNCC2(c3ccccc3)CCOCC2)cc1	42.9
Cn1cc(NC(=O)N2CCC(CN3CCCC3)CC2)ccc1=O	6.38
CN(C)c1nccc(N2CCO[C@H]3CN(Cc4nccn4C)C[C@H]32)n1	3.19
CC(=O)N1CCN(C(=O)CNc2ccc3ncsc3c2)CC1	58.8
COc1cc(F)c(S(=O)(=O)Nc2cnc(O)cc2C)cc1OC	97.6
Cc1nnc(SCC(=O)c2cc3c(cc2Cl)NC(=O)C3)s1	2.63
